Experimental data from PubChem BioAssay (EPA / NIEHS).
Inconclusive results are not listed. Calls of active or inactive are those of the source. The calls were made as follows, unless noted: active = hit-call score of the fitted dose curve at least 0.9, where 1 is the maximum; inconclusive = response in the unintended direction; inactive = score below 0.9.

Experiments:
[1] = biological target: Retinoic acid receptor RXR-alpha (Homo sapiens) (UniProt P19793); test: ATG_RXRa_TRANS: Attagene TRANS-FACTORIAL HepG2 Assay for human Retinoid X Receptor alpha (RXRa) (AID 2283012)
Sequence of Retinoic acid receptor RXR-alpha (Homo sapiens) (P19793 whole entry, looked up, the tested form may be a part): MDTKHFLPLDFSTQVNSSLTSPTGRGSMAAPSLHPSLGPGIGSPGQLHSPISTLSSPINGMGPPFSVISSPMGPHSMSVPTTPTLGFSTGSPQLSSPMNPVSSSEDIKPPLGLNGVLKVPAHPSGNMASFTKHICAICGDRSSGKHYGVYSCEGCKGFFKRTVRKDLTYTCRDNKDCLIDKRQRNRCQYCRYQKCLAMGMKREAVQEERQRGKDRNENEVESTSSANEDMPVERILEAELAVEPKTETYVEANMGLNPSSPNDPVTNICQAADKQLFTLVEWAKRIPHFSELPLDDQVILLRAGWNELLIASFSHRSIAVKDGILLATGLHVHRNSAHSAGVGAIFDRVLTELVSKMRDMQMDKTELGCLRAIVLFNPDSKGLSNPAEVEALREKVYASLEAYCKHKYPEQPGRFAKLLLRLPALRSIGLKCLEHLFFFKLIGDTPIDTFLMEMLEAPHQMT
In short: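 HepG2 cells transiently transfected with multiplexed GAL4-UAS reporter units and chimeric NR-GAL4 fusions, dosed 24 h. Reporter mRNA measured by RT-PCR, FAM labelling, HpaI digestion and capillary electrophoresis; gain-of-signal fitted relative to DMSO baseline.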

[2] = biological target: human Retinoid X Receptor beta (RXRb), RXRB (gene 6257) (UniProt P28702); test: ATG_RXRb_TRANS: Attagene TRANS-FACTORIAL HepG2 Assay for human Retinoid X Receptor beta (RXRb) (AID 2283013)
Sequence of human Retinoid X Receptor beta (RXRb), RXRB (gene 6257) (P28702 whole entry, looked up, the tested form may be a part): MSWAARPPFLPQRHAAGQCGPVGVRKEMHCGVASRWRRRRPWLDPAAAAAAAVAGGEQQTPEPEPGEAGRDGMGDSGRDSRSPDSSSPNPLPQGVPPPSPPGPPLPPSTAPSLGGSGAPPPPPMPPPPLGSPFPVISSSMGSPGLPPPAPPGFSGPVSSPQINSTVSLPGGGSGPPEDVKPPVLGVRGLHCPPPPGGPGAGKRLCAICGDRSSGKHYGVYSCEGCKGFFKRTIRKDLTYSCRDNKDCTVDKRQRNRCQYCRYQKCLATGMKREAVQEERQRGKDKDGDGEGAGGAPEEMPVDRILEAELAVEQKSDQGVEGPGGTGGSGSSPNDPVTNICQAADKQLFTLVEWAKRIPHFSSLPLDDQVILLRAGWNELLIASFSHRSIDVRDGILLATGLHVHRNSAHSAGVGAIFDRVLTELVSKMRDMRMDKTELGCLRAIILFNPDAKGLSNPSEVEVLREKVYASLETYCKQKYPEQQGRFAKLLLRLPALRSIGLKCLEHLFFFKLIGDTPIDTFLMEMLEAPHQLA
In short: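 HepG2 cells transiently transfected with multiplexed reporter units driven by GAL4-UAS and exogenous chimeric NR-Gal4 proteins; treated 24 h. Reporter mRNA measured by RT-PCR, 6-FAM labelling and capillary electrophoresis; gain-of-signal fitted versus DMSO baseline.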

[3] = read-out: E-selectin (Homo sapiens) (UniProt P16581); test: BSK_3C_Eselectin: BioMAP Diversity Plus: 3C Assay for Eselectin Biomarker Activity (AID 2283015; active = hit-call score of the fitted dose curve at least 0.9, where 1 is the maximum; inactive = score below 0.9;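 as to outcome: cell surface E-selectin protein quantified by ELISA 24 h after dosing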); conditions: primary human endothelial cells (HUVEC); actives raise or lower the signal
In short: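 ELISA read-out of E-selectin on endothelial monolayers after 24 h chemical treatment. Human umbilical vein primary cells served as the system, with DMSO defining baseline activity for bidirectional fitting.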

[4] = read-out: Interleukin-1 alpha (IL1a), IL1A (gene 3552); test: BSK_BE3C_IL1a: BioMAP Diversity Plus: BE3C Assay for Interleukin-1 alpha (IL1a) Biomarker Activity (AID 2283016; active = hit-call score of the fitted dose curve at least 0.9, where 1 is the maximum; inactive = score below 0.9); conditions: primary human bronchial epithelial cells; actives raise or lower the signal
In short: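 Human primary bronchial epithelial cells (BE3C system) were dosed with compound and IL-1a measured by ELISA 24 h later. Activity was fitted bidirectionally against DMSO baseline; cytotoxicity was tracked in parallel cultures by SRB total-protein staining.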

[5] = read-out: Monocyte Chemoattractant Protein-1 (MCP1), CCL2 (gene 6347); test: BSK_4H_MCP1: BioMAP Diversity Plus: 4H Assay for Monocyte Chemoattractant Protein-1 (MCP1) Biomarker Activity (AID 2283018; active = hit-call score of the fitted dose curve at least 0.9, where 1 is the maximum; inactive = score below 0.9); conditions: primary human endothelial cells (HUVEC); actives raise or lower the signal
In short: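 Human umbilical vein endothelial cells (4H system) dosed with chemical; MCP-1 measured by ELISA 24 h after dosing. Bidirectional curve fitting against DMSO negative control as baseline; parallel SRB total-protein staining tracks overt cytotoxicity.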

[6] = read-out: Human Leukocyte Antigen - DR isotype (HLADR), HLA-DRA (gene 3122); test: BSK_3C_HLADR: BioMAP Diversity Plus: 3C Assay for Human Leukocyte Antigen - DR isotype (HLADR) Biomarker Activity (AID 2283019; active = hit-call score of the fitted dose curve at least 0.9, where 1 is the maximum; inactive = score below 0.9;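 as to outcome: ELISA of cell-surface HLA-DR on HUVEC 24 h after dosing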); conditions: primary human endothelial cells (HUVEC); actives raise or lower the signal
In short: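 ELISA readout of surface HLA-DR on human umbilical vein endothelium, taken 24 h after chemical treatment. Gain- and loss-of-signal were both fitted relative to DMSO.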

[7] = biological target: human Thyroid Receptor alpha (THRa1), THRA (gene 7067) (UniProt P10827); test: ATG_THRa1_TRANS: Attagene TRANS-FACTORIAL HepG2 Assay for human Thyroid Receptor alpha (THRa1) (AID 2283014)
Sequence of human Thyroid Receptor alpha (THRa1), THRA (gene 7067) (P10827 whole entry, looked up, the tested form may be a part): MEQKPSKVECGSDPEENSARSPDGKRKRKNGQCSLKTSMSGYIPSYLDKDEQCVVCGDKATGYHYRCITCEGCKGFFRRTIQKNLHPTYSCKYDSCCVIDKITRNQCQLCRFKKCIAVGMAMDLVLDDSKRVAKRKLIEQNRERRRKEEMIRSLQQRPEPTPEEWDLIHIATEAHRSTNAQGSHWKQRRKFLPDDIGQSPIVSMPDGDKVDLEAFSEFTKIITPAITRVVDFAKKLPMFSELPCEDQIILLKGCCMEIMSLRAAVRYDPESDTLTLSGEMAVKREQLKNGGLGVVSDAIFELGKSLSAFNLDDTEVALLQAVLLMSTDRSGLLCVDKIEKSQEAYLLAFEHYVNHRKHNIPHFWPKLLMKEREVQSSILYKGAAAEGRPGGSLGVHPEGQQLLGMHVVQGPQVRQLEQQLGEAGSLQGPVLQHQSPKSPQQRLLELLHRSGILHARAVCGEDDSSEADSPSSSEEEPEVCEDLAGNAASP
In short: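 Reporter transcript induction, read by capillary electrophoresis of 6-FAM-labelled RT-PCR products, reflects activity of a transfected THRa1-Gal4 fusion in HepG2 liver cells. Cells were dosed for 24 h; activity was fitted in the positive direction against DMSO.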

[8] = read-out: Monocyte Chemoattractant Protein-1 (MCP1), CCL2 (gene 6347); test: BSK_3C_MCP1: BioMAP Diversity Plus: 3C Assay for Monocyte Chemoattractant Protein-1 (MCP1) Biomarker Activity (AID 2283017; active = hit-call score of the fitted dose curve at least 0.9, where 1 is the maximum; inactive = score below 0.9); conditions: primary human endothelial cells (HUVEC); actives raise or lower the signal
In short: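 ELISA read-out of MCP-1 from human umbilical vein endothelial cell cultures harvested 24 h post-dosing. Gain or loss of signal was fitted relative to DMSO.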

Sequence of E-selectin (Homo sapiens) (P16581 whole entry, looked up): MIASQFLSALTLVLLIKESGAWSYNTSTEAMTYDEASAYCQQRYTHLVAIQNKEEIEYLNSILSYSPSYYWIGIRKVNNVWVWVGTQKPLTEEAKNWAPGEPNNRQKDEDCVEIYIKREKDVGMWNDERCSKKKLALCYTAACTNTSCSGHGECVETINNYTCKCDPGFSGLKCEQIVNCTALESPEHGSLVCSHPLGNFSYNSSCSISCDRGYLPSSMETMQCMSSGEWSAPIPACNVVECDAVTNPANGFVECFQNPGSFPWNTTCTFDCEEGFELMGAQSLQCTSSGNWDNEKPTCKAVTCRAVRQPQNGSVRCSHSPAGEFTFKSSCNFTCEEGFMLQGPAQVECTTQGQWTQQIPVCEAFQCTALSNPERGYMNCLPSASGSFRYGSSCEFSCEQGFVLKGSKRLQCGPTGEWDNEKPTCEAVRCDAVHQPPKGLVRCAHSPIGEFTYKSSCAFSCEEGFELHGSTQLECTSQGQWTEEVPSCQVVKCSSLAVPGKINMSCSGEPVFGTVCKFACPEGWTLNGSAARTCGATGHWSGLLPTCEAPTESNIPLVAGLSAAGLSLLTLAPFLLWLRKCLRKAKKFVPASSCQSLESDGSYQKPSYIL

CCCCCC1=CCCC1=O
outcome [1]: inactive
outcome [2]: inactive
outcome [3]: inactive
outcome [4]: inactive
outcome [5]: inactive
AC50 [6]: 20 µM (active)

CCNc1nc(NC(C)(C)C)nc(OC)n1
outcome [1]: inactive
outcome [2]: inactive
outcome [7]: inactive
outcome [3]: inactive
outcome [4]: inactive
outcome [8]: inactive
outcome [6]: inactive

CCOC(=O)[C@H](O)[C@@H](O)C(=O)OCC
outcome [1]: inactive
outcome [2]: inactive
outcome [7]: inactive

CCCC1CCCC(=O)O1 (configuration not stated)
outcome [1]: inactive
outcome [2]: inactive
outcome [7]: inactive

C/C=C/C=C/CCCCCCCO
outcome [1]: inactive
outcome [7]: inactive

Clc1cc(Cl)c(Cl)c(Cl)c1Cl
outcome [1]: inactive
AC50 [2]: 21.2 µM (active)
outcome [7]: inactive
outcome [3]: inactive
AC50 [4]: 20 µM (active)
outcome [8]: inactive
AC50 [6]: 20 µM (active)

C=CC(=O)OCCCCCCOC(=O)C=C
outcome [1]: inactive
outcome [2]: inactive
outcome [7]: inactive
AC50 [3]: 6.59 µM (active)
AC50 [4]: 10 µM (active)
AC50 [5]: 9.96 µM (active)
AC50 [6]: 4.69 µM (active)

CCCCCCCO
outcome [1]: inactive
AC50 [2]: 114 µM (active)
outcome [3]: inactive
outcome [4]: inactive
outcome [6]: inactive

CC(=O)OCC=C(C)C
outcome [1]: inactive
outcome [2]: inactive
outcome [7]: inactive

CCCCOC(=O)CCC(C)=O
outcome [1]: inactive
outcome [2]: inactive
outcome [7]: inactive

CCCCOCC(C)O (configuration not stated)
outcome [1]: inactive
outcome [2]: inactive
outcome [7]: inactive

CC(C)c1ccc2ncccc2c1
outcome [1]: inactive
outcome [2]: inactive
outcome [7]: inactive

CC(CC=O)CC(C)(C)C (configuration not stated)
outcome [1]: inactive
outcome [2]: inactive
outcome [7]: inactive

COC(OC)(C(=O)c1ccccc1)c1ccccc1
outcome [1]: inactive
outcome [2]: inactive
outcome [3]: inactive
outcome [4]: inactive
outcome [6]: inactive

C=CC(=O)OCCCCCCCC(C)C
outcome [1]: inactive
outcome [2]: inactive
AC50 [3]: 20 µM (active)
AC50 [4]: 0.719 µM (active)
outcome [6]: inactive

C=CCOC(=O)c1ccc(C(=O)OCC=C)c(C(=O)OCC=C)c1
outcome [1]: inactive
outcome [2]: inactive
outcome [7]: inactive

O=C(OCc1ccccc1)c1ccc(O)cc1
outcome [1]: inactive
outcome [2]: inactive

O=C(O[C@@H]1Cc2c(O)cc(O)cc2O[C@@H]1c1cc(O)c(O)c(O)c1)c1cc(O)c(O)c(O)c1
outcome [1]: inactive
outcome [2]: inactive
outcome [7]: inactive

CCC(C)(O)CCCC(C)C (configuration not stated)
outcome [1]: inactive
outcome [2]: inactive
outcome [7]: inactive

CCCCCCCCCCCCc1ccc(O)cc1
outcome [1]: inactive
AC50 [2]: 3.36 µM (active)
outcome [7]: inactive

Cc1cccc(C(C)(C)C)c1O
outcome [1]: inactive
AC50 [2]: 46.4 µM (active)

CC(C)COC(=O)CC(C(=O)OCC(C)C)S(=O)(=O)O (configuration not stated)
outcome [2]: inactive
